Laboratory results: PubChem BioAssay AID624167 (Sanford-Burnham Center for Chemical Genomics, 2012)

Experiment: Peg3 promoter luciferase inhibitors, potency, dose response, cell-based, HeLa, CREF/GAPDH counter-screen panel (AID 624167)
Conditions: CREF/GAPDH counter-screens; run 2, dose range 1, at 100 µM (top of the series)
Work on `C/C(=N\NC(=O)c1c(C)nc2ccccn12)c1ccc(O)cc1O` yielded an inhibition of 7.76%.
`O=C(N/N=C/c1sc(N2CCOCC2)nc1-c1ccccc1)c1cccc(S(=O)(=O)N2CCCC2)c1` gave an inhibition of 42.2%.
Compound `C/C(=N\NC(=O)c1cc(C2CC2)nc2ccccc12)c1ccc(O)cc1O` has an inhibition of -6.29%.
`O=C(Nc1ccccc1C(=O)Nc1nnc(C(F)(F)F)s1)c1ccccc1` showed an inhibition of 60.9%.
In the case of `COc1ccc(/C=C2\SC(=S)N(CCCC(=O)NNC(=O)c3ccccc3O)C2=O)cc1`, the inhibition was 72.3%.
`O=C(CCn1cnc(-c2ccccc2)c1-c1ccccc1)N/N=C/c1ccccc1O` gave an inhibition of 55.9%.
For `CC(=O)NC(c1ccc(Cl)cc1Cl)c1ccc2cccnc2c1O` (configuration not stated), the inhibition was 61.7%.
With `C=CCc1cccc(/C=N/NC(=O)C(C)Nc2cccc(C)c2)c1O` (configuration not stated) the inhibition was 5.69%.
For `Cc1ccc(OCC(=O)c2cc(C)n(Cc3ccco3)c2C)c([N+](=O)[O-])n1`, the inhibition was 66.6%.
`O=C(N/N=C\c1c(O)ccc2ccccc12)c1cncc(Br)c1` showed an inhibition of 72.8%.
Compound `N=c1n(CC(=O)c2ccc([N+](=O)[O-])cc2)c2ccccc2n1Cc1ccc(Cl)cc1` has an inhibition of 90.8%.
`C=CCn1c(COc2ccccc2)nnc1SC(C)C(=O)N/N=C/c1cc(Cl)ccc1O` (configuration not stated) gave an inhibition of 59.9%.
`CC(C)(C)c1ccc(Oc2ccc(N)cc2)cc1` showed an inhibition of 95.6%.
`Cc1ccc(C(C[N+](=O)[O-])Sc2ccc(N)cc2)cc1` (configuration not stated) showed an inhibition of 99.2%.
`CCCC(=O)NC(c1ccc(OC)cc1)c1ccc2cccnc2c1O` (configuration not stated) showed an inhibition of 69%.
`O=C(O)c1ccc(N/N=C/c2ccc(OC(=O)c3cccc(Cl)c3)cc2)cc1` showed an inhibition of 97.2%.
`CCCC(=O)NC(c1ccccc1)c1ccc2cccnc2c1O` (configuration not stated) showed an inhibition of 39.4%.
